Out of some 52,000 compounds screened, about 4,300 (8.3%) were called active. The sample as a whole holds a higher share of actives than the screen did. Values without a mark were called inactive. Rule as the data show it: active = survival mostly below about 52% (no sharp cut-off); inactive = mostly above about 56%.
What follows are compounds tested on DeltatarO mutant (assay: S. aureus survival, RN4220 and DeltatarO strains – OD600, teichoic acid synthesis inhibitors, primary screen (AID 463173)). Settings: S. aureus RN4220 wild type/DeltatarO growth, OD600, 18 h, active compounds read low, screened at 18.75 µg/mL (by protocol).

| SMILES | survival |
| --- | --- |
| CC(C)(C)NSc1nc2ccccc2s1 | 58% (active) |
| CCOc1ccccc1NC(=O)CN1C(=O)C(=O)c2ccccc21 | 94% |
| Nc1ncnc2nc(SCC(=O)O)[nH]c12 | 86% |
| Cc1ccc(Sc2c(C(=O)NCc3cccc(F)c3)[nH]c3ccccc23)cc1 | 72% |
| COc1ccc(C)cc1S(=O)(=O)Nc1cccc(-c2ccc(N3CCCC3)nn2)c1 | 78% |
| Cc1ccccc1OCCCCn1nnc2sc3c(c2c1=O)CCC(C)C3 (stereo not drawn) | 65% |
| Cc1ccc(-c2cc(N)n(Cc3cccc(Cl)c3)n2)cc1 | 55% (active) |
| CCCN1C(=O)CN(C2CCCCCC2)C(=O)C1c1ccc(OCC)c(OC)c1 (stereo not drawn) | 109% |
| Cc1cccc(CCn2c(=O)c3ccccc3n(Cc3ccccc3C)c2=O)c1 | 72% |
| Cc1ccccc1Cn1c2ccccc2c2cnn(CC(=O)NC3CCCCCC3)c(=O)c21 | 87% |
| CCCCN(Cc1ccccc1)C(=O)c1oc(=O)c2ccccc2c1-c1ccc(C)cc1 | 8% (active) |
| CCN1C(=O)c2ccccc2Sc2ccc(NC(=O)COc3ccc(Cl)cc3)cc21 | 91% |
| O=C(c1cccc(Cl)c1)N1CCC(c2nc3c(nnn3Cc3ccc(F)cc3F)c(=O)[nH]2)CC1 | 11% (active) |
| CN(C1CCCCC1)S(=O)(=O)c1ccc2c(c1)c(=O)c(C(=O)NCCc1ccccc1)cn2C | 79% |
| CC(=O)Nc1ccc(NC(=O)C(NC(=O)C2CCC(C)CC2)C(C)C)cc1 (stereo not drawn) | 128% |
| Cc1ccc(N(C)S(=O)(=O)c2ccc3c(c2)C(C)(C)C(=O)N3C)cc1C | 80% |
| c1ccc(Cc2nnc(SCc3nc(-c4cccs4)no3)n2-c2ccccc2)cc1 | 56% |
| CC(C)c1ccc(NS(=O)(=O)c2ccc3[nH]cc(C(=O)NC4CCCC4)c(=O)c3c2)cc1 | 4% (active) |
| CSc1nnc(-c2ccncc2)n1C | 97% |
| CC(=O)c1ccc(NC(=O)C2CCN(S(=O)(=O)c3ccc4[nH]c5c(c4c3)CCCCC5)CC2)cc1 | 94% |
| Cc1ccc(OCC(=O)Nc2ccc3nc(SCC(=O)N4CCOCC4)sc3c2)cc1 | 86% |
| CC1=C(C)C(=O)N(c2ccccn2)C1=O | 93% |
| CC1CCCN(Cc2nc3c(c(=O)n(C)c(=O)n3C)n2Cc2ccc(Cl)cc2)C1 (stereo not drawn) | 90% |
| Cc1ccc(NC(=O)Cn2c(=O)c(C(F)(F)F)nc3ccccc32)cc1C | 60% |

| SMILES | survival |
| --- | --- |
| Cc1ccc(-c2onc(C)c2C)cc1S(=O)(=O)NCc1cccs1 | 91% |
| CCN(C1CCCCC1)S(=O)(=O)c1ccc(S(=O)(=O)NC2CC2)cc1 | 90% |
| Cc1ccc(-c2nc3cccnc3s2)cc1NC(=O)C(C)C | 112% |
| Cc1ccc(CCNC(=O)c2ccc3c(Cl)c4c(nc3c2)CCCC4)cc1 | 61% |
| O=C(c1ccc(Cl)cc1)n1nc(-c2cccnc2)nc1NCc1ccc(F)cc1 | 43% (active) |
| CCN1C(=O)C2(C(C#N)=C(N)SC(N)=C2C#N)c2ccccc21 | 2% (active) |
| Cn1nnc2c(N3CCN(c4ccccc4F)CC3)ncnc21 | 83% |
| CCOc1ccc(CN2CCN(S(=O)(=O)c3ccc(Cl)cc3)CC2)cc1 | 27% (active) |
| CCc1ccc(-n2c(=O)c3c4c(sc3n(CC(=O)N3CCC(C)CC3)c2=O)CCC4)cc1 | 83% |
| O=c1c2cccnc2n(Cc2cccc(F)c2)c(=O)n1Cc1ccccc1Cl | 91% |
| COc1cc(CN(C(=O)c2ccc(C)cc2)C2CCS(=O)(=O)C2)cc(OC)c1OC (stereo not drawn) | 59% |
| CCOC(=O)c1ccc(NC2=CC(c3ccc(O)c(OCC)c3)N(c3ccc(C(=O)OCC)cc3)C2=O)cc1 (stereo not drawn) | 59% |
| Cc1ccc(NCc2nc3ccccc3n2CCOc2ccccc2)cc1 | 3% (active) |
| Cc1ccc(N2CCN(C(=O)C3CCN(c4ncnc5c4nc4n5CCCCC4)CC3)CC2)c(C)c1 | 79% |
| CCSc1nnc(C2CCCN(CC(=O)Nc3nc(C)cs3)C2)n1C (stereo not drawn) | 91% |
| COc1ccc(N(C(=O)COc2c(C)cccc2C)S(=O)(=O)c2ccc(Cl)cc2)cc1 | 73% |
| CC(C)CCNC(=O)Cn1c(-c2cccs2)cc2cc(F)ccc21 | 94% |
| COc1ccc(-c2cc3c(=O)n(CC(=O)Nc4cc(C)ccc4C)ccn3n2)cc1 | 88% |
| Cc1ccc2nc(NS(=O)(=O)c3ccc(Cl)cc3)c(Nc3ccc(C(=O)O)cc3)nc2c1 | 109% |
| CN1c2ccc(Cl)cc2-c2nc(SCC(=O)NCc3ccc(F)cc3)ncc2S1(=O)=O | 117% |
| CCc1ccc(-c2cc(C)no2)cc1S(=O)(=O)Nc1ccc(Cl)cc1 | 68% |
| Cc1cccc(NC(=O)c2ccc(F)c(S(=O)(=O)N3CCC4(CC3)OCCO4)c2)c1 | 72% |
| COc1ccc(N(C)C(=O)CCn2cnc3onc(-c4ccc(F)cc4)c3c2=O)c(OC)c1 | 92% |
| CC(C)(C)c1ccc(-c2noc(CCC(=O)Nc3cccc(Cl)c3)n2)cc1 | 87% |

| SMILES | survival |
| --- | --- |
| COc1ccc2oc(=O)cc(CN3CCN(c4ccccc4F)CC3)c2c1 | 72% |
| Cc1cc(Nc2ccc(C)c(C)c2)n2cnnc2n1 | 94% |
| CC1CCCCN1c1nc(-c2ccc(C(C)(C)C)cc2)nc2ccccc12 (stereo not drawn) | 3% (active) |
| COc1cccc(CNc2sc3c(c2C(=O)Nc2ccc(OC)cc2OC)CCC3)c1 | 99% |
| Cc1nc2c3ccccc3nc(NNC(=O)CCC(=O)N3CCN(c4ccccc4F)CC3)n2n1 | 79% |
| Cc1nn2c(=O)cc(COC(=O)c3ccccc3NC(=O)c3cccs3)nc2s1 | 74% |
| CCc1nc(-c2cc(S(=O)(=O)N3CCN(c4ccccc4OC)CC3)ccc2OC)no1 | 42% (active) |
| Fc1ccc(Nc2nc(SCc3cccc(Cl)c3)nc3ccccc23)cc1 | 70% |
| Cc1cccc(OCC(=O)Nc2ccc(NC(=O)c3ccco3)cc2)c1 | 83% |
| Cc1cc(-c2nc3ncccc3o2)ccc1NC(=O)c1ccc(Cl)cc1 | 76% |
| CCn1cc(S(=O)(=O)c2cc(C)cc(C)c2)c(=O)c2cc(F)c(N3CCCCC3)cc21 | 86% |
| CC(=O)c1cccc(NC(=O)Cn2c(-c3cncs3)nc3ccccc32)c1 | 67% |
| Cc1cc(N(CCO)Cc2ccccc2)n2nc(-c3ccc(C(C)(C)C)cc3)nc2n1 | 48% |
| O=C(Nc1ccc2nc(SCCOc3ccccc3Cl)sc2c1)c1cccs1 | 49% |
| CN(C)CCCNc1nc(-c2ccc(Cl)cc2)cs1 | 132% |
| CCOc1ccccc1NC(=O)Cn1c(=O)n(C(C)C)c(=O)c2oc3ccccc3c21 | 109% |
| O=C(CSc1c2c(nc3ccccc13)CCC2)Nc1ccc(F)cc1 | 127% |
| CCOc1ccc(NCc2cccn2-c2nnc(N3CCC(C(=O)NCc4cccc(OC)c4)CC3)s2)cc1 | 80% |
| Oc1cccc(N=Cc2sc(=S)n(C3CCCCC3)c2O)c1 | 84% |
| COc1cc(OC)c(NC(=O)N2CCSc3ccccc32)cc1Cl | 74% |
| COc1ccc(-n2ccn(CC(=O)Nc3ccccc3C(F)(F)F)c(=O)c2=O)cc1OC | 80% |
| CCc1ccc2oc(C(=O)Nc3c(C)n(C)n(-c4ccccc4)c3=O)cc(=O)c2c1 | 97% |
| CCC(C(=O)Nc1cc(Cl)ccc1OC)n1nc(-c2ccccc2)ccc1=O (stereo not drawn) | 24% (active) |
| COc1ccc(CNC(=O)c2cnn(-c3ccc(F)cc3)c2-n2cccc2)cc1 | 89% |

| SMILES | survival |
| --- | --- |
| CS(=O)(=O)N1CCC(N2CCN(Cc3ccccc3)C(=O)C2=O)CC1 | 91% |
| O=C(O)CC(NC(=O)Cc1ccccc1)c1ccccc1 (stereo not drawn) | 99% |
| CC(C)CCn1c(/C=C/c2ccccc2)nc2ccccc21 | -1% (active) |
| CSc1cccc(-c2nnc(NC(=O)c3ccc4c(c3)OCCO4)o2)c1 | 72% |
| Cc1cc(C)cc(Nc2cc(C)nc3nc(-c4ccco4)nn23)c1 | 94% |
| Cc1ccc2nc(COc3cccc(NC(=O)Nc4ccc(C)c(Cl)c4)c3)cc(=O)n2c1 | 25% (active) |
| CCOCCCN(Cc1ccco1)S(=O)(=O)c1cc2c(cc1C)NC(=O)CO2 | 64% |
| O=C(Nc1ccc(Cl)c(-c2nc3cc(Cl)ccc3o2)c1)c1cc([N+](=O)[O-])ccc1N1CCOCC1 | 111% |
| Cc1nn(CC(=O)NCc2ccco2)c(=O)c2nn(-c3ccccc3)c(C)c12 | 92% |
| CCc1ccc(CN(Cc2ccco2)c2cnc(S(C)(=O)=O)nc2C(=O)Nc2cccc(C)c2)cc1 | 46% |
| COc1ccc(CNC(=O)C(=O)Nc2c3c(nn2-c2ccccc2)CSC3)cc1 | 86% |
| CCOc1ccc(NC(=O)CSc2nccn2Cc2ccco2)cc1 | 91% |
| CCc1ccc(-c2nn(CC(=O)NC3CCCC3)c3c2cnc2ccc(C)cc23)cc1 | 37% (active) |
| O=c1cc(CSc2nnc(COc3ccccc3)o2)c2ccccc2[nH]1 | 107% |
| Cc1ccc(S(=O)(=O)c2nc(-c3cccs3)oc2SCc2ccc(F)cc2)cc1 | 62% |
| COc1ccccc1CNC(=O)c1ccc2c(c1)N(Cc1cccc(C)c1)C(=O)c1ccccc1S2(=O)=O | 87% |
| CC1CN(C(=O)NCc2ccccc2)c2cc(Cl)ccc2O1 (stereo not drawn) | 49% |
| CS(=O)(=O)N1CCC(c2nc3c(nnn3Cc3ccc(F)cc3)c(=O)[nH]2)CC1 | 102% |
| COc1ccc(C(CC(=O)Nc2cc(OC)c(OC)c(OC)c2)N2Cc3ccccc3C2=O)cc1 (stereo not drawn) | 57% |
| CCOC(=O)c1c(S(=O)(=O)N2CCCC(C(=O)NCc3cccc(OC)c3)C2)c(C)n(C)c1C (stereo not drawn) | 117% |
| Cc1ccc(N2CCN(C(=O)c3c(C)oc4ncnc(N5CCCCC5)c34)CC2)c(C)c1 | 77% |

From PubChem BioAssay AID463173 (ICCB-Longwood Screening Facility, Harvard Medical School, 2010)
